# Screening data as filed in PubChem BioAssay.
# VHR inh abs: VHR1 phosphatase inhibitors, primary screen, biochemical, absorbance, uHTS; Dual specificity protein phosphatase 3 (Homo sapiens), P51452; recombinant VHR phosphatase, pNPP absorbance; inhibition, % at 13.3 µM; 290,000 tested, 0.52% active; in the data active means inhibition above about 50%
# TcdB inh: TcdB glycohydrolase inhibitors, primary screen, biochemical, single point, plate reader | Toxin B (Clostridioides difficile), P18177 | TcdB glycohydrolase enzymatic assay | inhibition, % at 9.99 µM | 350,000 tested, 0.24% active | AID 652162, 2013; in the data active means inhibition above about 10%
# Target sequence (P18177 whole entry, looked up): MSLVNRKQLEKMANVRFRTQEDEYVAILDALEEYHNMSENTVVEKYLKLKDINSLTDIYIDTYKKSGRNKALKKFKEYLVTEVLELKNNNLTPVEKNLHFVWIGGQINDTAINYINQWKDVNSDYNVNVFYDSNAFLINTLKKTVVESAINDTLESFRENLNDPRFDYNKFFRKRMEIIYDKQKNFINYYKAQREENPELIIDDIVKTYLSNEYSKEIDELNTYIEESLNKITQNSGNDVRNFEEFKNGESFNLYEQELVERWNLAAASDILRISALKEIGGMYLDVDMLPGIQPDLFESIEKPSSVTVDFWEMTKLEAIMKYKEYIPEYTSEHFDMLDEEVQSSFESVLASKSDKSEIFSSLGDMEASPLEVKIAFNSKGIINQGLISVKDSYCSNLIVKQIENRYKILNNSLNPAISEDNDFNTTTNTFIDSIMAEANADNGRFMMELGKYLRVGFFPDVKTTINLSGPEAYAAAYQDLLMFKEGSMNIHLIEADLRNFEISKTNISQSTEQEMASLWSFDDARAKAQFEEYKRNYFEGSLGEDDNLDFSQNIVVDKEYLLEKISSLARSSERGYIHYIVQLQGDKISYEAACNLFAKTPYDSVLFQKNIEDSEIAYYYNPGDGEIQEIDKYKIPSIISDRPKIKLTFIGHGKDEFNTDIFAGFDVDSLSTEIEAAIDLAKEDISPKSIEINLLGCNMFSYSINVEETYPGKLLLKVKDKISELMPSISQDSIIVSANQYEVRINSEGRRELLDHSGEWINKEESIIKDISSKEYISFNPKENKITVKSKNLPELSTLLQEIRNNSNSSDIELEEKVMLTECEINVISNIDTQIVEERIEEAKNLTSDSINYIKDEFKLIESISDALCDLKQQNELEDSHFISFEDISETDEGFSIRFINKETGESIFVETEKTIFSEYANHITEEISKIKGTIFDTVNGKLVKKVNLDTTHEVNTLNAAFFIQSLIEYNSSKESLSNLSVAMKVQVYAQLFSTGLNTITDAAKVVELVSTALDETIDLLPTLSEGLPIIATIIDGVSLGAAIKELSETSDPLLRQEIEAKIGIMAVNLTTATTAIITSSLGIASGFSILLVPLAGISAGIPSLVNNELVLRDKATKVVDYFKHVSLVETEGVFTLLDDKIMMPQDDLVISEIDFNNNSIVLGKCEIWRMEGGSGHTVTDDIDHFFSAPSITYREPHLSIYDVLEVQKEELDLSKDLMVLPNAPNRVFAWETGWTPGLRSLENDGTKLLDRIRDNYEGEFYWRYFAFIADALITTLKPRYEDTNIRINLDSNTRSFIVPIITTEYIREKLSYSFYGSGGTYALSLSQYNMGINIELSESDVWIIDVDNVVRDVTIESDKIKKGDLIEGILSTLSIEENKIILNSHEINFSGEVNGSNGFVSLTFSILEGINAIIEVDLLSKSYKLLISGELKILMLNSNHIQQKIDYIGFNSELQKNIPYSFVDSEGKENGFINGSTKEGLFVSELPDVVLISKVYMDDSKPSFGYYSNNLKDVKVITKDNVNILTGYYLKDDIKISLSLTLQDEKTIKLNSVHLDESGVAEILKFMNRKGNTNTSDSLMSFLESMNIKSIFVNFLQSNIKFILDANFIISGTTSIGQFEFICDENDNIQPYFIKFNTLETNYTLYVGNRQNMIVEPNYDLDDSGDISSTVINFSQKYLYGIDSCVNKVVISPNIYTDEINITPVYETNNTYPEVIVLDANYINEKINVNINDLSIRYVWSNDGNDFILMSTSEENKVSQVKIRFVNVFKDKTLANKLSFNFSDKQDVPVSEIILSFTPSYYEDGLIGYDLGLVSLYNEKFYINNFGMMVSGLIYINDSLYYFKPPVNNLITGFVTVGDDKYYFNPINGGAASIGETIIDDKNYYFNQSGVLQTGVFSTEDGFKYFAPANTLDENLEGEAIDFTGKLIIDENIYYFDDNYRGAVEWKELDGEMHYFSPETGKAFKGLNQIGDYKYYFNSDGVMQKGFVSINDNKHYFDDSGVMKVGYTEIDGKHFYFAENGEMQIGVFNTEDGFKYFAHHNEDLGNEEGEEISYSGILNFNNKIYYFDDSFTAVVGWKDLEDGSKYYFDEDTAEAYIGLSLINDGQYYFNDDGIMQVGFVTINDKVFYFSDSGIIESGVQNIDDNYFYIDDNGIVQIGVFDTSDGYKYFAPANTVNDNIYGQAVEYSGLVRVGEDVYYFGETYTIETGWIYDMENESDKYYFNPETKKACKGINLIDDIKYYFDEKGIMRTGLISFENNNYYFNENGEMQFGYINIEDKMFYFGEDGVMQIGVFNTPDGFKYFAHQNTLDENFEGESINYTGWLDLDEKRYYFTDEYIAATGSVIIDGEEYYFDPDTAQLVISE
# SSB-PriA inh: inhibitors of Klebsiella pneumoniae PriA binding to SSB C-terminal tail, primary screen, biochemical, AlphaScreen; PriA–SSB C-terminal tail interaction (Klebsiella pneumoniae); AlphaScreen SSBct-PriA binding, biotinylated peptide; 430,000 tested, 0.6% active; inhibition, % at 33 µM; AID 1272365, 2023; in the data active means inhibition mostly above about 37%, no sharp cut-off; inactive means mostly below about 20%
# PrPC TRFRET: inhibitors of human cell surface prion protein PrPC, primary screen, cell-based, TR-FRET; inhibition, % at 13.8 µM; AID 720596, 2013; TR-FRET read-out; 370,000 tested, 0.43% active; in the data active means inhibition above about 24%
# CCHFV vOTU inh: CCHFV vOTU protease inhibitors, primary screen, biochemical, Pep-AMC substrate, fluorescence; inhibition, % at 11.5 µM; 370,000 tested, 0.55% active; AID 651958, 2012; in the data active means inhibition above about 30%
# Vc quorum ag-1: inducers of Vibrio cholerae quorum light production without autoinducers, primary screen, BH1578 luxS cqsA deficient, single point. AID 588436, 2011. 350,000 tested, 0.16% active. V. cholerae BH1578 lux reporter, luminescence, 6 h. activation, % at 18.7 µM; in the data active means activation mostly above about 9.7%, no sharp cut-off
# Vc quorum ag-2: V. cholerae lux activation without autoinducers – BH1578 luxS cqsA deficient, cherry-pick, plate reader, dose response | shares compounds with Vc quorum ag-1 | V. cholerae BH1578 lux reporter, luminescence, 6 h | activation, % at 50 µM | 620 tested, under 10 active; call rule not given here
# Numbers stand for hits; n = inactive; x = not tested or not shown. Most compounds without a hit are left out; they make up all but 1.5% or so of the library.
SMILES,VHR inh abs,TcdB inh,SSB-PriA inh,PrPC TRFRET,CCHFV vOTU inh,Vc quorum ag-1,Vc quorum ag-2
Cn1cccc1-c1cc(C(=O)NN=Cc2cc(Br)ccc2O)[nH]n1,x,x,n,x,x,x,x
Cc1ccc2c(c1)N(CC(=O)NCc1cccs1)C(=O)CO2,n,x,n,n,n,n,x
CSC1=N/C(=C\c2ccc(C)s2)C(=O)S1,n,x,n,n,n,n,x
FC(F)(F)c1cccc(CSc2ncnc3c2oc2ccccc23)c1,x,x,n,x,x,x,x
O=c1oc2c(CN3CCOCC3)c(O)c(Cl)cc2c2c1CCC2,n,x,x,n,n,31,n
CCOCCCNC(=O)C(NC(=O)c1cnccn1)c1ccc(C)cc1 (centres undefined),n,x,n,n,n,28,n
Cc1nc(SCC(=O)Nc2sccc2C(N)=O)c2c(C)c(C)sc2n1,x,n,x,n,n,n,x
O=C(COC(=O)/C=C/c1cccc(F)c1)NC1CCCC1,x,n,n,n,n,n,n
COc1cc(OC)c(C2CC(=O)N3CN(C)CSC3=C2C#N)cc1OC (centres undefined),n,n,n,n,n,n,x
O=C(NC1CCCC1)c1cc(-c2cccc(F)c2)n[nH]1,x,x,n,x,x,x,x
Cc1sc(NC(=O)c2ccc(S(=O)(=O)N(C)C3CCCC3)cc2)c(C#N)c1C,x,x,n,x,x,x,x
COc1ccc(CCNC(=O)c2ccc(Cl)cc2Cl)cc1,n,x,n,n,n,28,n
O=C1C(=O)c2ccccc2C(O)=C1c1ccccc1F,n,n,n,n,n,n,x
Cc1[nH]c(=O)c(C#N)c(C)c1Cc1ccc(Cl)cc1Cl,n,n,n,n,n,n,x
CCOC(=O)c1c(C)[nH]c(C(=O)COC(=O)C2(C)CC2(Cl)Cl)c1C (centres undefined),n,x,n,n,n,n,n
Cc1onc(-c2ccccc2)c1C(=O)Nc1nc2c(s1)CCCC2,n,x,n,n,n,7.6,n
COc1ccc(-n2cc(C(=O)O)c3ccccc3c2=O)cc1,n,n,n,n,n,n,x
NC(=S)NN=Cc1c2ccccc2cc2ccccc12,x,x,n,x,x,x,x
O=S(=O)(Nc1ccc2c(c1)CCCN2S(=O)(=O)c1ccccc1)c1ccc2c(c1)CCCC2,x,x,n,x,x,x,x
CCN(CC(=O)Nc1ccccc1C(F)(F)F)C(=O)CN1C(=O)NC(C)(c2ccc3ccccc3c2)C1=O (centres undefined),x,n,n,n,n,21,n
Cc1ccccc1-n1nnnc1-c1ccccc1,n,x,n,n,n,n,n
COc1cc(C(C)=O)ccc1OCC(=O)Nc1cc(Cl)ccc1-n1cncn1,x,n,n,n,n,n,n
COC(=O)[C@H](C)NC(=O)c1cc2c(cn1)[nH]c1ccccc12,n,n,n,n,n,n,x
Cc1cc(C=O)c(C)n1-c1ccc(Oc2ccc([N+](=O)[O-])cn2)cc1,n,n,n,n,n,n,x
COc1ccc(-c2nnc3c4ccccc4c(C)nn23)cc1,n,x,n,n,n,n,n
SMILES,VHR inh abs,TcdB inh,SSB-PriA inh,PrPC TRFRET,CCHFV vOTU inh,Vc quorum ag-1,Vc quorum ag-2
O=C(NC1CCCC1)C(c1ccncc1)N(Cc1ccco1)C(=O)c1ccc(-c2ccccc2)[nH]1 (centres undefined),n,n,n,n,n,n,x
CN(C1CCCCC1)S(=O)(=O)CCNC(=O)c1ccccc1,x,n,n,n,n,n,n
COc1cccc(C(=O)NCCS(=O)(=O)N(C)C2CCCCC2)c1,x,n,n,n,n,n,x
Cn1c(CNc2cccc(Cl)c2)nnc1SCC(=O)OC1CCCCC1,n,x,n,n,n,17,n
Cc1n[nH]c(C)c1CCN(C)Cc1cn(C)nc1-c1ccc2c(c1)OCCO2,n,n,n,n,n,n,x
Cc1noc(C)c1COc1ccc(C(=O)NCC(c2c(F)cccc2Cl)N(C)C)cc1 (centres undefined),x,n,n,n,n,n,n
O=C(NCc1ccco1)c1cc2n(n1)C(C(F)(F)F)CC(c1ccc(Cl)c(Cl)c1)N2 (centres undefined),n,x,n,n,n,n,n
COc1ccc(OC)c(C(c2c(C)[nH][nH]c2=O)c2c(C)[nH][nH]c2=O)c1,x,n,n,n,n,n,x
COc1cc(NC(=O)C2=C(C)OCCS2)c(Cl)cc1C(=O)NCCN(C)C,n,n,n,n,n,34,n
CCCCNC(=O)COC(=O)c1ccc(N(C)C)cc1,n,n,n,n,n,170,n
Cc1cc(Oc2ccc(C#N)cc2)nc(N2CCOCC2)n1,n,x,n,n,n,25,n
Cc1ccc(-c2cc(C(=O)N3N=C(C(F)F)CC3(O)C(F)F)c3ccccc3n2)cc1C (centres undefined),n,x,n,n,n,n,n
COC(=O)c1c(-c2ccc(Br)cc2)noc1N,n,x,n,n,n,17,n
CCCN1CCCc2cc(CCNC(=O)c3ccc(F)c(F)c3)ccc21,x,x,n,x,x,x,x
Cc1oc2ccc(O[C@@H](C)C(=O)O)cc2c1C(=O)O,x,x,n,x,x,x,x
Cc1cc(C)c(S(=O)(=O)Nc2ccccn2)c(C)c1,n,n,n,n,n,52,n
Cn1nc(-c2ccc(OCC(=O)NCC3CCCO3)cc2)c2ccccc2c1=O (centres undefined),n,x,n,n,n,n,n
CCc1sc(N(C(=O)Cc2ccccc2)c2ccc(F)cc2)nc1-c1ccccc1,n,x,n,n,n,n,n
O=C(Nc1nc2ccc3ccccc3c2s1)c1ccc(S(=O)(=O)N2CCc3ccccc3C2)cc1,x,x,n,x,x,x,x
CC(C)Oc1ccc(C(=O)Nc2cc(S(=O)(=O)N3CCOCC3)ccc2N2CCOCC2)cc1,x,n,n,n,n,n,n
Cc1ccc(NC(=S)NCCc2c[nH]c3ccccc23)cc1,n,x,n,n,n,17,n
Cc1nnc(NN=Cc2ccc([N+](=O)[O-])cc2)n1N,x,x,n,x,x,x,x
CO[C@@]1(CNC(=O)c2cccn(C)c2=O)CCSC1,x,x,n,x,x,x,x
O=c1c2ccccc2nnn1CSc1nnc2ccccn12,n,x,n,n,n,40,n
COc1ccc(CNC(=O)c2cc(-n3cnnc3)ccc2Cl)cc1,n,x,n,n,n,25,n
SMILES,VHR inh abs,TcdB inh,SSB-PriA inh,PrPC TRFRET,CCHFV vOTU inh,Vc quorum ag-1,Vc quorum ag-2
COc1ccccc1N1CCN(C(=O)c2cc3c(s2)CCC3)CC1,n,x,n,n,n,n,n
Cc1ccc(/C=N\n2c(C)cc(C)c(C#N)c2=O)o1,x,x,n,x,x,x,x
COc1ccc(CN2C(=O)C(C)SC2=N/N=C/c2ccco2)cc1 (centres undefined),x,x,n,x,x,x,x
Clc1cccc(-c2ccc(CNCc3ccccn3)o2)c1,n,n,n,n,n,n,x
O=[N+]([O-])c1ccc(CSC2=NS(=O)(=O)c3ccccc3N2)cc1,x,x,n,x,x,x,x
O=S(=O)(c1ccc2c(c1)CCN2S(=O)(=O)c1ccccc1)N1CCOCC1,x,x,n,x,x,x,x
